Here are results for 14 molecules from PubChem BioAssay (NCATS).

Assay [1] can be described thus: AP1 Signaling Pathway (AID 357).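 Also: ME-180 reporter cells stimulated with EGF at its EC50 level; % is scaled to controls: 0 for no effect and ±100 for the full control effect.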 The method, boiled down: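 Modulation of EGF-driven AP-1 transcription was assessed with a beta-lactamase reporter in ME-180 cells. Compound and EC50 EGF were co-incubated 5 hours at 37 °C before 2.5-hour CCF4 loading at room temperature and dual-emission reading.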
The nature of assay [2]: NFAT Signaling Pathway (AID 444).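 Also: carbachol stimulus at about its EC50 of 1 µM final; % is scaled to controls: 0 for no effect and ±100 for the full control effect.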 The conditions noted are these: Jurkat NFAT-bla M1, carbachol, beta-lactamase ratio, 5 h. The method, boiled down: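 Jurkat cells carrying an NFAT-driven β-lactamase reporter and co-transfected muscarinic M1 receptor were treated with compound plus carbachol (1 uM final, an EC50 level) for 5 h at 37 °C. CCF4 loading followed for 1 h at RT; 460/530 nm ratio gave %activity.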

Assay [3] is described as follows: Stat Signaling Pathway (AID 446).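 Also: ME-180 cervical cancer cells given 40 pM IL-6 alongside compound; SIE-controlled beta-lactamase reporter measured as 460/530 nm FRET emission ratio; % is scaled to controls: 0 for no effect and ±100 for the full control effect.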 The conditions noted are these: ME-180 (cervical carcinoma) SIE beta-lactamase reporter, IL-6 stimulated, 5 h. The procedure, abridged: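 FRET read-out (405 nm excitation, 460/530 nm emission) of a beta-lactamase reporter under a STAT-inducible element in ME-180 cervical carcinoma cells. Cells with compound receive 40 pM IL-6 for 5 h. Values are normalised to AC90 stimulation and AC90 JAK-inhibitor controls.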

The target in assay [4] is Lysosomal acid glucosylceramidase (Homo sapiens) (UniProt P04062). Description: Glucocerebrosidase-p2 (AID 348; in the data active = potency below about 10 µM; also: potency is read from the fitted curve at half-maximal effect). The conditions noted are these: purified GBA, blue fluorogenic substrate, 40 min. The method, boiled down:
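Normal human glucocerebrosidase (0.2 nM) with blue fluorogenic substrate (80 uM final) in citrate/phosphate pH 5.9 with 10mM sodium taurocholate, 0.01% tween-20; 40 min RT, NaOH/glycine stop; fluorescence Ex 365/Em 440; AC50 from a titration from 0.6 nM upwards.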

Assay [5] concerns the target Cytochrome P450 1A2 (Homo sapiens) (UniProt P05177). As to the kind of experiment: p450-cyp1a2 (AID 410; calls by dose curve; also: potency is read from the fitted curve at half-maximal effect;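 as to activity change, negative = inhibition: -100% = full effect of reference inhibitor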). The method, boiled down:
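Read-out is luminescence from luciferin produced by CYP1A2 demethylation of Luciferin-ME (100uM, at Km). Detection reagent stopped the 60 min NADPH-dependent reaction; signals were normalized to 57 uM furafylline.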

Assay [6] in a line: Cell Viability - BJ (AID 421; calls by dose curve;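 also: potency is read from the fitted curve at half-maximal effect; cells exposed to compound for 40 hours at 37 °C before readout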). The conditions noted are these: BJ fibroblast viability, qHTS. The method, boiled down: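 Cytotoxicity as drop in intracellular ATP (CellTiter-Glo, 20 min RT) after 40 hr compound exposure of BJ fibroblasts at 37 °C. Titrations scaled between DMSO and 100 uM tamoxifen, Hill-fitted for AC50.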
In general terms: qHTS replaces the single test concentration by a dilution series.

Assay [7] can be described thus: Cell Viability - SK-N-SH (AID 435; calls by dose curve;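 also: potency is read from the fitted curve at half-maximal effect; compound exposure lasted 40 h at 37 °C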). The conditions noted are these: SK-N-SH neuroblastoma cell viability qHTS. The procedure, abridged: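 Cells seeded at 1500 per well and incubated 5 hr at 37 °C. Compound added, then 40 hr at 37 °C. CellTiter-Glo added, 20 min at room temperature, luminescence read.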
Assay [8] addresses Glucocorticoid receptor (Homo sapiens) (UniProt P04150). Description: GR-GFP Redistribution (AID 450;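 active = compounds whose dose series gives a full or clear partial fitted curve of increased nuclear translocation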; also: potency is read from the fitted curve at half-maximal effect). The conditions noted are these: U2OS GR-GFP nuclear translocation, laser cytometry, 2 h.
Assay [9] is described as follows: Cell Viability - Hek293 (AID 427;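 active = compounds whose dose-response curve shows a full or clear partial loss of cell viability, called from curve shape rather than a numeric limit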;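 also: potency is read from the fitted curve at half-maximal effect; cells exposed to compound for 40 hours at 37 °C before reading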). The conditions noted are these: qHTS. The method, boiled down:
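Luminescent ATP content (CellTiter-Glo, 20 min at room temperature) was measured after a 40 hr, 37 °C compound exposure of HEK293 cells. AC50 values came from Hill-equation fits of qHTS concentration-response data normalized to DMSO and 100 uM tamoxifen.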

A short description of assay [10]: Cell Viability - HepG2 (AID 433; calls by dose curve;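 also: potency is read from the fitted curve at half-maximal effect; potency for ATP loss meaning cytotoxicity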). The conditions noted are these: qHTS. The method, boiled down: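 Cytotoxicity is scored as loss of intracellular ATP in HepG2 cells exposed to compounds for 40 h. Concentration-response curves, normalized to DMSO and 100 uM tamoxifen, give AC50 values.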

Where “and” joins values, the source holds several entries; their conditions need not be identical. Equal values may be shown once. Unmarked numbers belong to inactive results. Inconclusive results are not listed. Calls of active or inactive are those of the source. Unless noted, calls follow the shape of the dose curve; as a rule, active = well fitted curve in either direction with a large enough effect (not every such curve was filed as active); inconclusive = small, poorly fitted or top-dose-only effect, or another doubt; inactive = flat fitted curve, though single readings scatter. Some results are limits rather than exact numbers.

Glucocorticoid receptor (Homo sapiens), sequence (P04150 whole entry, looked up): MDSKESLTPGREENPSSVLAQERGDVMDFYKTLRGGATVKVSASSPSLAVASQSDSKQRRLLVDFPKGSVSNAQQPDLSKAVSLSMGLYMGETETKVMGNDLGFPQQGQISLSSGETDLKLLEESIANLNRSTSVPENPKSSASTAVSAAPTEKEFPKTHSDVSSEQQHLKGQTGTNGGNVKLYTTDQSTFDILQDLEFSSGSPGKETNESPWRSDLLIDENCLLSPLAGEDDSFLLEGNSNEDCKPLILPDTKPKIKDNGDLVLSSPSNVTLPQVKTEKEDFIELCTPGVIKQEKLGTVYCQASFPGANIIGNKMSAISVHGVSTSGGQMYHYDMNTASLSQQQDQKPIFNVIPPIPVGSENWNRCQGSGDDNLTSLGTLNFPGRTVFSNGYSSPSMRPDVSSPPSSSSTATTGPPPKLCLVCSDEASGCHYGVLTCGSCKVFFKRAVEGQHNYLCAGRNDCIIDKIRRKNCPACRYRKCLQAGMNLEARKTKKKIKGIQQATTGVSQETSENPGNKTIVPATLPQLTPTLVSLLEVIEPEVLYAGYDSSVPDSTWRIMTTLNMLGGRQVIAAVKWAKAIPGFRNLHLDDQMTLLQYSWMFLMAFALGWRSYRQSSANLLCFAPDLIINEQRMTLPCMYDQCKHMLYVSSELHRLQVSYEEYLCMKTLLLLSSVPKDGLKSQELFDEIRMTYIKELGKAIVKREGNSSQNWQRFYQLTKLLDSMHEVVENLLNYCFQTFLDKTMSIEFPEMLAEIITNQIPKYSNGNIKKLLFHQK
Cytochrome P450 1A2 (Homo sapiens), sequence (P05177 whole entry, looked up): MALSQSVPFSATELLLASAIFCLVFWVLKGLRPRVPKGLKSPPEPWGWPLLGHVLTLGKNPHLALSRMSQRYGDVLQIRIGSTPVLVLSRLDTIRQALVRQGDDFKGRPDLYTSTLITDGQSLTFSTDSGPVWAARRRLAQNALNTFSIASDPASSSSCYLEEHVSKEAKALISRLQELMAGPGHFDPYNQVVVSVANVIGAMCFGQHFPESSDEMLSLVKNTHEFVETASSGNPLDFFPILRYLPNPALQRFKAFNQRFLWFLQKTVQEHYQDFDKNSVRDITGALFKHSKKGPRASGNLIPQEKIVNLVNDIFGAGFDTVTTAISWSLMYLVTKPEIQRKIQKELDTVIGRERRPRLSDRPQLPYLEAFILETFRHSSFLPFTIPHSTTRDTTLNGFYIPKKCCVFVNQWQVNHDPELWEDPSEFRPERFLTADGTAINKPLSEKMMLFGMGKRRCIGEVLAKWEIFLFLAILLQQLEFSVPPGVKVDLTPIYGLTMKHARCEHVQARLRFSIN
Lysosomal acid glucosylceramidase (Homo sapiens), sequence (P04062 whole entry, looked up): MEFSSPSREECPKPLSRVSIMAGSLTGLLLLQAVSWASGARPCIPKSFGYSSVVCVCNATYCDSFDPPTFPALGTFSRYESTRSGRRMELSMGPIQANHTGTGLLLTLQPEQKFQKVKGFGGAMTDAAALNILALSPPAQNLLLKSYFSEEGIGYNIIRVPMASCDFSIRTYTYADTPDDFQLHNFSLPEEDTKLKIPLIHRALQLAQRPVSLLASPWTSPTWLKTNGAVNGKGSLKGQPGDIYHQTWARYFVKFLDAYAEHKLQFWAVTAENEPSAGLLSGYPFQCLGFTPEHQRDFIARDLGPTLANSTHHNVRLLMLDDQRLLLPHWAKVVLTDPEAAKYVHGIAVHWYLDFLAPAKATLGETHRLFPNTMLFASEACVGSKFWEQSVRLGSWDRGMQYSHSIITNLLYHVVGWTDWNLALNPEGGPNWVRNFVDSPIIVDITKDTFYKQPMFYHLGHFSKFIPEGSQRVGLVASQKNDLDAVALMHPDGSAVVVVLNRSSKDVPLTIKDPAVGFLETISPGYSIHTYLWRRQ

With `CCn1cc(C(=O)O)c(=O)c2ccc(C)nc21`, the molecule was called inactive in [1]. The activity change, negative = inhibition in assay [2] (at 17.2 µM (top of the series)) is -8.77% and -6.5%; in assay [2] (at 38 µM (top of the series)) it was 12.2%. In addition, the activity, negative = inhibition in assay [3] (at 17.2 µM (top of the series)) is 10.7% and -2.6%; in [3] (at 38 µM (top of the series)), -7%.

Take `Oc1cccc2cccnc12`: the Potency in [4] was above 11.4 µM; in assay [6], above 92 µM; in [7], 24.4 µM (active) and 28.1 µM (active). Besides, the activity change, negative = inhibition in assay [5] was -20% [at 11.4 µM]; in assay [2] (at 7.69 µM (top of the series)), 3.84%. Besides, the activity, negative = inhibition in assay [3] (at 7.69 µM (top of the series)) was -1.23%.

As to `O=c1[nH]c2ccccc2n1CCCN1CCC(n2c(=O)[nH]c3cc(Cl)ccc32)CC1`, in assay [4], the Potency is above 11.4 µM. The result in assay [1] was inactive. Moreover, the activity change, negative = inhibition is -18.5% in assay [2] (at 7.69 µM (top of the series)); -16.6% and -16.4% in assay [2] (at 17.2 µM (top of the series)); -15.8% in assay [2] (at 38 µM (top of the series)). The activity, negative = inhibition in assay [3] (at 7.69 µM (top of the series)) is -2.55%; in [3] (at 17.2 µM (top of the series)), 1.15% and 2.02%; in assay [3] (at 38 µM (top of the series)), -0.208%.

On to `CN1C[C@H](CNC(=O)OCc2ccccc2)C[C@@H]2c3cccc4c3c(cn4C)C[C@H]21`, for which the outcome in assay [1] was inactive. Moreover, the activity change, negative = inhibition in assay [2] (at 17.2 µM (top of the series)) was 11.1%. In [3] (at 17.2 µM (top of the series)), the activity, negative = inhibition was -8.15%.

In the case of `c1ccc(C2CC2)c(OCC2=NCCN2)c1`, the molecule was called inactive in [1]. Moreover, the Potency in assay [5] is 15.8 µM (active) and 25.1 µM (active); in [8], above 46 µM. Moreover, the activity, negative = inhibition in [3] (at 38 µM (top of the series)) was -9.49%.

For `C=C1CC[C@@]2(O)[C@H]3Cc4ccc(O)c5c4[C@@]2(CCN3CC2CC2)[C@H]1O5`, the outcome in assay [1] was inactive. Further, in [2] (at 17.2 µM (top of the series)), the activity change, negative = inhibition is -9.27%. Also, the activity, negative = inhibition in assay [3] (at 17.2 µM (top of the series)) was 2.91%. Besides, the Potency in assay [8] is above 20.6 µM.

In the case of `Clc1cccc(N2CCNCC2)c1`, the outcome in [1] was inactive. Besides, the Potency in assay [5] was 15.8 µM (active); in assay [8], above 46 µM. The activity change, negative = inhibition in [2] (at 38 µM (top of the series)) is -4.86%. In addition, the activity, negative = inhibition in assay [3] (at 38 µM (top of the series)) is 3.38%.

Take `COc1ccccc1N1CCNCC1`: in assay [1], the outcome was inactive. For the same molecule, the Potency entry in [5] was “inactive”. In assay [2] (at 38 µM (top of the series)), the activity change, negative = inhibition is -22.1%. Moreover, the activity, negative = inhibition in assay [3] (at 38 µM (top of the series)) was 16.4%. Also, the Potency in assay [8] is above 46 µM.

In the case of `CNCC(O)c1ccc(O)cc1` (centres undefined), the outcome in assay [1] was inactive. The Potency in assay [6] was above 92 µM; in [9], above 92 µM; in [10], above 92 µM; in assay [7] it was above 92 µM; in [8], above 20.6 µM. In addition, the activity change, negative = inhibition in assay [2] (at 17.2 µM (top of the series)) is 19.4%. For the same molecule, in [3] (at 17.2 µM (top of the series)), the activity, negative = inhibition was 14.9%.

For `NN=C(N)N`, in assay [1], the molecule was classed as inactive. Moreover, the Potency entry in assay [5] was “inactive”. For the same molecule, in assay [2] (at 38 µM (top of the series)), the activity change, negative = inhibition was 2.99% and 1.19%. Moreover, in assay [3] (at 38 µM (top of the series)), the activity, negative = inhibition was 13% and 15.8%.

Take `CC(=O)[C@H]1CC[C@H]2[C@@H]3CC[C@H]4C[C@H](O)CC[C@]4(C)[C@H]3C(=O)C[C@]12C`: the result in assay [1] was inactive. Also, the activity change, negative = inhibition in [2] (at 17.2 µM (top of the series)) is -29.1%. In addition, the activity, negative = inhibition in [3] (at 17.2 µM (top of the series)) was -6.19%.

For `CC[C@@H](CO)NC(=O)[C@@H]1C=C2c3cccc4c3c(cn4C)C[C@H]2N(C)C1`, the call in assay [1] was inactive. The activity change, negative = inhibition in [2] (at 17.2 µM (top of the series)) was -12.8%.

`Cc1ncc(CNC(=O)N(CCCl)N=O)c(N)n1`: in [2] (at 38 µM (top of the series)), the activity change, negative = inhibition is 3.51%.

Take `CCN(CC)C(=O)N[C@@H]1C=C2c3cccc4[nH]cc(c34)C[C@@H]2N(C)C1`: the activity change, negative = inhibition in assay [2] (at 38 µM (top of the series)) is -9.69% and -17.6%.
